Results on 15 compounds are retold here after PubChem BioAssay.

Values joined by “and” are separate entries in the source; they are usually repeats but may differ in a detail not shown here. Equal values may be shown once. Active and inactive are the calls of the source. Unless noted, no rule for the calls is given here.

Assay [1] deals with Aerobactin synthetase IucA (Klebsiella pneumoniae). As to the kind of experiment: inhibition of K. pneumoniae IucA enzyme – biochemical, Tocris library, absorbance (AID 1345561).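 Also: 100% = enzyme without compound and 0% = no enzyme.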 The following applies: purified IucA enzyme assay, absorbance (OD) read-out; stronger effect = lower value;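 tested at 8 µM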.
The nature of assay [2]: viability loss with induced miR-34 in A549 – imaging, A549 dox-inducible miR-34, nuclei and caspase counts, primary screen (AID 1347080;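 active = compounds whose cell count with miR-34 switched on is under 0.7 times the count with it off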). As to conditions: A549 miR-34 inducible, Hoechst nuclei count, 48 h.
Assay [3] is described as follows: galactose survival enhancers in mitochondrial complex I cybrids – cell-based, galactose medium, ATP luminescence, primary screen (AID 1645843;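 active = z-score of at least 1.8 in each of two replicates, scored against plate mean and spread of sample wells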;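 also: positive z means more ATP and so rescue of galactose-driven cybrid death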). As to conditions: complex I mutant cybrid cells, 72 h, stronger effect = higher value.
Assay [4] in a line: compounds altering circadian rhythm period length – cell-based, LOPAC library, luminescence reporter (AID 2774).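 Also: values are relative to mean of DMSO wells on each plate.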 As to conditions: circadian reporter cells, at 7 µM, actives lie on both sides.
For assay [5], the system named is Hepatitis C virus NS3 helicase. As to the kind of experiment: blockers of NS3h binding to ssDNA – biochemical, fluorescence polarization, LOPAC1280 library, primary screen (AID 687035; in the data active = inhibition above about 37%). The following applies: Purified HCV NS3 helicase, Cy5-dT15 ssDNA binding fluorescence polarization; stronger effect = higher value; concentration not given here.
Assay [6] is described as follows: compounds altering Cy5-DNA-NS3h complex signal – biochemical, LOPAC1280, artefact control for HCV NS3 helicase inhibitor project (AID 687037). The following applies: Cy5-DNA-NS3h complex fluorescence interference counterscreen. (A counterscreen serves to expose hits that act by an unwanted route or on another target.)
For assay [7], the system named is Aerobactin synthetase IucA (Klebsiella pneumoniae, hypervirulent). As to the kind of experiment: biochemical IucA inhibition screen of LOPAC library by absorbance (AID 1346212).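 Also: 100% = no compound wells and 0% = no enzyme wells.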 The following applies: IucA enzyme assay, absorbance (OD) readout; stronger effect = lower value;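 tested at 8 µM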.
The nature of assay [8]: blockers of cellular phospholipid synthesis – cell-based, LOPAC library, screen 4, primary screen (AID 1347384). As to conditions: animal cells, phospholipid biosynthesis inhibition screen; at 10 µM.
Assay [9] in a line: compounds altering viability of human ES cells (AID 493140).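 Also: cells exposed to compounds for four days before counting.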 As to conditions: human embryonic stem cell survival screen; stronger effect = higher value.
Assay [10] is described as follows: P. berghei load reduction in hepatocytes – cell-based, HepG2, luciferase luminescence, HepG2 viability, primary screen (AID 624349; in the data active = parasite load remaining mostly below about 12%, no sharp cut-off; inactive = mostly above about 10%;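 also: 100% = mean of DMSO negative control wells on the same plate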). The following applies: P. berghei liver stage in HepG2, luciferase luminescence, concentration not given here; parasite load remaining: stronger effect = lower value; viability: measured here: HepG2 viability without parasites.
Assay [11] is described as follows: MELAS cybrid and Rieske KO viability enhancers – cell-based, MELAS cybrids, Rieske KO mouse fibroblasts, CellTiter-Glo, primary screen (AID 1508586;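 active = mean z-score across replicates of 1.96 or higher in either the MELAS or the Rieske mutant cell line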;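 also: z relative to plate mean and SD of compound and empty wells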). As to conditions: low glucose.
Setting [12] is: stronger effect = lower value, cell number ratio, induced over uninduced.
Where [13] appears, read: measured here: relative caspase fold change +Dox/-Dox.
[14] abbreviates: measured here: total cells with miR-34 induction, stronger effect = lower value.
The mark [15] stands for this setting: measured here: total cells without miR-34 induction.
[16] abbreviates: MELAS cybrid survival, CellTiter-Glo 48 h, stronger effect = higher value.
Where [17] appears, read: Rieske KO mouse fibroblast survival, CellTiter-Glo 72 h.

Take `C[C@H](NC[C@H](O)CP(=O)(O)CC1CCCCC1)c1ccc(Cl)c(Cl)c1`: the remaining activity in assay [1] is 121% (inactive). Further, the fold change is 0.971 (inactive) in assay [2] (setting [12]) and 0.73 in [2] (setting [13]). Besides, the values for the cell count in assay [2] (setting [14]) and in assay [2] (setting [15]) were 10100 and 10400, respectively. In addition, the z-score in assay [3] is 0.2 (inactive).
With `C[N+]1(C)CCc2cc3c(cc2[C@H]1[C@@H]1OC(=O)c2c1ccc1c2OCO1)OCO3`, the period change in [4] was -0.02 h (inactive). Further, in assay [5], the inhibition was -3% (inactive). Further, the fluorescence ratio (interference) in assay [6] is 1 (inactive). The remaining activity in [1] is 123% (inactive) and 114% (inactive); in assay [7], 119% (inactive).
For `C=CCN1CC[C@]23c4c5ccc(O)c4O[C@H]2/C(=N/NC(=O)c2ccccc2)CC[C@@]3(O)[C@H]1C5`, the period change in [4] is 0.215 h (inactive). In addition, the remaining activity in assay [1] is 115% (inactive); in [7], 116% (inactive). The fold change was 0.994 (inactive) in assay [2] (stronger effect = lower value) and 0.667 in assay [2] (setting [13]). The cell count in assay [2] (setting [14]) worked out at 9120; in [2] (setting [15]), 9170. The z-score in assay [3] is -0.33 (inactive).
Take `CC(C)(c1ccc(OCC2CO2)cc1)c1ccc(OCC2CO2)cc1` (centres undefined): the remaining activity in assay [1] was 110% (inactive). For the same compound, the fold change in assay [2] (stronger effect = lower value) was 0.903 (inactive) and 0.927 (inactive) and 0.945 (inactive); in assay [2] (setting [13]), 1.23 and 0.827 and 0.981. Further, the cell count in assay [2] (setting [14]) was 5020 and 5510 and 8910; in assay [2] (setting [15]) it was 5560 and 5950 and 9430. Moreover, the z-score in assay [3] is -0.925 (inactive).
In the case of `C[N+]1(C)CCC(OC(=O)C(c2ccccc2)c2ccccc2)CC1`, the period change in assay [4] is 0.03 h (inactive). The inhibition in [5] is -2% (inactive). In addition, the fluorescence ratio (interference) in assay [6] is 1.1 (inactive). Besides, the results for the remaining activity in [1] and in assay [7] were 93.9% (inactive) and 107% (inactive), respectively. Moreover, the fold change was 0.984 (inactive) and 0.955 (inactive) in assay [2] (stronger effect = lower value); 1.12 and 0.994 in assay [2] (setting [13]). In addition, the cell count in [2] (setting [14]) was 9760 and 8710; in assay [2] (setting [15]) it was 9910 and 9120. For the same compound, in assay [3], the z-score is 0.275 (inactive) and 1.67 (inactive).
With `O=c1ccc2[nH]cc(C3=CCNCC3)c2[nH]1`, the remaining activity in assay [1] is 123% (inactive). In addition, the fold change in [2] (stronger effect = lower value) is 0.986 (inactive); in [2] (setting [12]), 0.934 (inactive); in [2] (setting [13]), 2.8 and 0.965. For the same compound, the cell count in [2] (setting [14]) is 10100 and 7840; in assay [2] (setting [15]) it was 10200 and 8390. In assay [8], the compound was classed as inactive. The z-score in [3] was 0.725 (inactive) and 0.015 (inactive).
On to `CN(C(=O)Cc1ccc(Cl)c(Cl)c1)[C@H](CN1CCCC1)c1ccccc1`, for which the remaining activity in assay [1] was 98.2% (inactive). The figures for the fold change in assay [2] (setting [12]) and in [2] (setting [13]) were 0.987 (inactive) and 0.762, respectively. In addition, the cell count in assay [2] (setting [14]) is 7540; in assay [2] (setting [15]), 7640. Moreover, the z-score in assay [3] was -0.625 (inactive).
Consider `CC(=O)N(C)c1cccc(-c2ccnc3c(C(=O)c4cccs4)cnn23)c1`, for which, in assay [1], the remaining activity is 110% (inactive). The fold change was 0.919 (inactive) in [2] (stronger effect = lower value) and 1.18 in [2] (setting [13]). The cell count amounted to 6530 in assay [2] (setting [14]) and 7110 in assay [2] (setting [15]). In addition, the z-score in assay [3] was 2.35 (active).
On to `CC(C)[C@@]1(NC(=O)[C@@H]2C[C@@H]3c4cccc5[nH]cc(c45)C[C@H]3N(C)C2)O[C@@]2(O)[C@@H]3CCCN3C(=O)[C@H](Cc3ccccc3)N2C1=O`, for which the period change in [4] is 0.005 h (inactive). Moreover, the survival in assay [9] is 11.8 (inactive). For the same compound, in assay [10], the parasite load remaining is 54.5% (inactive) and 64.8% (inactive) and 17.1% (inactive). For the same compound, in assay [10], the viability was 93% and 73.6% and 61.5%. For the same compound, the remaining activity in [1] is 88.2% (inactive); in assay [7], 120% (inactive). For the same compound, the fold change in assay [2] (stronger effect = lower value) was 0.784 (inactive) and 0.954 (inactive) and 0.887 (inactive); in assay [2] (setting [13]), 1.05 and 0.961 and 0.856. Moreover, the cell count is 6690 and 7710 and 8510 in assay [2] (setting [14]); 8530 and 8070 and 9590 in assay [2] (setting [15]). Moreover, the z-score in assay [11] (setting [16]) is -0.553 (inactive); in assay [11] (setting [17]), 0.653; in [3] it was -0.045 (inactive) and 0.13 (inactive).
With `CN(C(=O)Cc1ccccc1)C(CN1CCCC1)c1ccccc1` (centres undefined), in assay [1], the remaining activity is 116% (inactive). Also, the fold change in assay [2] (setting [12]) was 0.952 (inactive); in assay [2] (setting [13]), 0.864. Also, the cell count was 8670 in assay [2] (setting [14]) and 9110 in [2] (setting [15]). The z-score in assay [3] is 0.03 (inactive).
With `CN1c2ccccc2C(NCCCCCCC(=O)O)c2ccc(Cl)cc2S1(=O)=O` (centres undefined), the remaining activity in assay [1] was 117% (inactive). Besides, the fold change is 0.955 (inactive) and 0.9 (inactive) in assay [2] (stronger effect = lower value); 0.36 and 0.634 in assay [2] (setting [13]). Moreover, the cell count in assay [2] (setting [14]) was 7100 and 7840; in [2] (setting [15]), 7430 and 8710. Further, the figures for the z-score in [11] (setting [16]), in assay [11] (setting [17]) and in assay [3] were -0.117 (inactive), 0.00377 and 0.255 (inactive), respectively.
In the case of `COc1ccc(CNC(=O)/C=C/c2ccc3[nH]cc(CCN(C)C)c3c2)cc1`, the period change in assay [4] was 0.1 h (inactive). Also, the inhibition in assay [5] is -1% (inactive). In addition, the fluorescence ratio (interference) in [6] was 1 (inactive). In addition, the remaining activity in assay [1] is 97.5% (inactive); in assay [7], 111% (inactive). In addition, the fold change in assay [2] (stronger effect = lower value) is 1.08 (inactive) and 0.935 (inactive); in [2] (setting [13]) it was 1.56 and 0.859. Further, the cell count is 9510 and 8680 in assay [2] (setting [14]); 8780 and 9280 in assay [2] (setting [15]). In addition, the z-score in assay [3] is -0.155 (inactive) and -0.415 (inactive).
For `CC(N)Cc1c[nH]c2ccc(OCc3cccs3)cc12` (centres undefined), the period change in assay [4] is -0.015 h (inactive). For the same compound, the inhibition in [5] was -2% (inactive). For the same compound, in assay [6], the fluorescence ratio (interference) was 0.9 (inactive). The remaining activity in [1] was 105% (inactive). Also, the fold change in assay [2] (stronger effect = lower value) is 1.09 (inactive) and 1.04 (inactive) and 0.983 (inactive); in [2] (setting [13]) it was 0.892 and 0.841 and 0.895. In addition, the cell count is 9650 and 5700 and 7970 in assay [2] (setting [14]); 8810 and 5500 and 8110 in assay [2] (setting [15]). Besides, the outcome in [8] was inactive. Also, the z-score in assay [3] was -0.655 (inactive) and -0.22 (inactive).
`OC12C3C4CC5C6C4C1C6C(C53)N2CCc1cccc(F)c1` (centres undefined): in [1], the remaining activity was 98.4% (inactive). The fold change is 0.838 (inactive) in [2] (setting [12]) and 1.86 in [2] (setting [13]). Moreover, the figures for the cell count in assay [2] (setting [14]) and in assay [2] (setting [15]) were 7940 and 9480, respectively. Also, in assay [3], the z-score is 0.295 (inactive).
Take `O=C1Nc2ccccc2C2(CCN(CCc3ccc(C(F)(F)F)cc3)CC2)O1`: the remaining activity in [1] is 102% (inactive). In addition, the fold change is 1.06 (inactive) in assay [2] (setting [12]) and 0.675 in assay [2] (setting [13]). Besides, the cell count in [2] (setting [14]) amounted to 4790; in assay [2] (setting [15]) it was 4500. Moreover, in assay [3], the z-score was -0.66 (inactive).

Broadly, the remaining activity is the signal under treatment as a percentage of the control signal. The inhibition is the drop in the measured response relative to a control, in per cent. One may read the viability as a per cent measure of how many cells are alive, often set against a control.
